The source made the active and inactive calls. Rule for the calls, unless noted: active = hit-call score of the fitted dose curve at least 0.9, where 1 is the maximum; inactive = score below 0.9.
Assays:
[1] = read-out: Protein phosphatase 2A (PPP2R4), PTPA (gene 5524); assay: LTEA_HepaRG_PPP2R4: Life Technologies and Expression Analysis (LTEA) Assay for Protein phosphatase 2A (PPP2R4) using HepaRG (AID 2283522); conditions: mRNA level, 48 h; actives raise or lower the signal
Outline: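 Using HepaRG cultures maintained in 0.5% DMSO, chemicals are tested 48 h at up to 100 uM in duplicate. Induction or suppression of PPP2R4 mRNA, measured by qRT-PCR, is fitted bidirectionally against the vehicle baseline.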

[2] = read-out: Phosphatase and tensin (PTEN), PTEN (gene 5728); assay: LTEA_HepaRG_PTEN: Life Technologies and Expression Analysis (LTEA) Assay for Phosphatase and tensin (PTEN) using HepaRG (AID 2283523); conditions: mRNA level, 48 h; actives raise or lower the signal
Outline: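 HepaRG, 48 h exposure, 8-pt half-log series from 100 uM top, 0.5% DMSO vehicle, duplicates. Readout: Fluidigm qRT-PCR of PTEN transcript; housekeeping normalization (ACTB, GAPDH, POLR2A). Gain or loss fitted relative to DMSO baseline.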

[3] = read-out: solute carrier (SLC22A1), SLC22A1 (gene 6580); assay: LTEA_HepaRG_SLC22A1: Life Technologies and Expression Analysis (LTEA) Assay for solute carrier (SLC22A1) using HepaRG (AID 2283524); conditions: mRNA level, 48 h; actives raise or lower the signal;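 for AC50: differentiated human HepaRG liver cells in serum-free induction medium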
Outline: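 qRT-PCR readout (TaqMan, Fluidigm arrays) of SLC22A1 transcript, normalized to three housekeeping genes; bidirectional curve fit relative to 0.5% DMSO vehicle. Differentiated human HepaRG cells, 48 h chemical exposure, top concentration 100 uM, half-log steps, eight points.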

[4] = read-out: Pyruvate Dehydrogenase Kinase 4 (PDK4), PDK4 (gene 5166); assay: LTEA_HepaRG_PDK4: Life Technologies and Expression Analysis (LTEA) Assay for Pyruvate Dehydrogenase Kinase 4 (PDK4) using HepaRG (AID 2283525); conditions: mRNA level, 48 h; actives raise or lower the signal
Outline: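 HepaRG (human liver line), 48 h chemical exposure, 8-pt half-log CRC top 100 uM, 0.5% DMSO vehicle, duplicates. Readout: TaqMan qRT-PCR of PDK4 mRNA, housekeeping-normalized; gain/loss fit relative to DMSO baseline.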

[5] = read-out: NAD(P)H dehydrogenase [quinone] 1 (NQO1), NQO1 (gene 1728); assay: LTEA_HepaRG_NQO1: Life Technologies and Expression Analysis (LTEA) Assay for NAD(P)H dehydrogenase [quinone] 1 (NQO1) using HepaRG (AID 2283526); conditions: mRNA level, 48 h; actives raise or lower the signal
Outline: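 In this assay, gene expression is read by qRT-PCR after 48 h exposure of HepaRG cells to eight concentrations (max 100 uM, half-log) in 0.5% DMSO. Each chemical runs in duplicate, and activity is scored relative to vehicle.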

[6] = read-out: succinate dehydrogenase complex iron sulfur subunit B (SDHB), SDHB (gene 6390); assay: LTEA_HepaRG_SDHB: Life Technologies and Expression Analysis (LTEA) Assay for succinate dehydrogenase complex iron sulfur subunit B (SDHB) using HepaRG (AID 2283528); conditions: mRNA level, 48 h; actives raise or lower the signal
Outline: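 A human HepaRG culture in serum-free induction medium received test chemicals for 48 h over an eight-point range capped at 100 uM. SDHB expression change was quantified by qRT-PCR.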

[7] = read-out: Signal transducer and activator of transcription 3 (Homo sapiens) (UniProt P40763); assay: LTEA_HepaRG_STAT3: Life Technologies and Expression Analysis (LTEA) Assay for Signal transducer and activator of transcription (STAT3) using HepaRG (AID 2283529); conditions: mRNA level, 48 h; actives raise or lower the signal
Outline: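 HepaRG, 48 h exposure, 8-pt half-log series (top 100 uM), 0.5% DMSO vehicle, duplicates. Readout: STAT3 transcript by Fluidigm qRT-PCR, housekeeping-normalized; bidirectional fit vs DMSO baseline.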

[8] = read-out: solute carrier (SLCO1B1), SLCO1B1 (gene 10599); assay: LTEA_HepaRG_SLCO1B1: Life Technologies and Expression Analysis (LTEA) Assay for solute carrier (SLCO1B1) using HepaRG (AID 2283530); conditions: mRNA level, 48 h; actives raise or lower the signal
Outline: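 HepaRG, serum-free induction medium, 48 h dosing, 8-pt half-log from 100 uM, 0.5% DMSO vehicle, duplicates. Readout: SLCO1B1 mRNA, qRT-PCR, ACTB/GAPDH/POLR2A normalization; up or down fit vs DMSO.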

[9] = read-out: sulfotransferase 2A1 (SULT2A1), SULT2A1 (gene 6822); assay: LTEA_HepaRG_SULT2A1: Life Technologies and Expression Analysis (LTEA) Assay for sulfotransferase 2A1 (SULT2A1) using HepaRG (AID 2283531); conditions: mRNA level, 48 h; actives raise or lower the signal
Outline: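 Transcript levels of SULT2A1, quantified by qRT-PCR and normalized to three housekeeping genes, serve as the readout. Human HepaRG cultures receive test chemicals for 48 h at up to 100 uM in half-log steps, with 0.5% DMSO vehicle.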

[10] = read-out: Transforming Growth Factor (TGFA), TGFA (gene 7039); assay: LTEA_HepaRG_TGFA: Life Technologies and Expression Analysis (LTEA) Assay for Transforming Growth Factor (TGFA) using HepaRG (AID 2283532); conditions: mRNA level, 48 h; actives raise or lower the signal
Outline: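 qRT-PCR read-out of TGFA transcript, normalized to three housekeeping genes, fitted bidirectionally against 0.5% DMSO baseline. Human HepaRG cultures received chemicals for 48 h at eight half-log concentrations, top 100 uM.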

[11] = read-out: Transforming Growth Factor (TGFB1), TGFB1 (gene 7040); assay: LTEA_HepaRG_TGFB1: Life Technologies and Expression Analysis (LTEA) Assay for Transforming Growth Factor (TGFB1) Transporter using HepaRG (AID 2283533); conditions: mRNA level, 48 h; actives raise or lower the signal
Outline: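 HepaRG, 48 h post-plating, switched to serum-free induction medium; chemicals 100 uM top, half-log, 8 pts, 0.5% DMSO, dup; 48 h exposure; RNA → Fluidigm TaqMan qRT-PCR; norm ACTB/GAPDH/POLR2A; bidirectional fit vs DMSO.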

[12] = read-out: TIMP1, TIMP1 (gene 7076); assay: LTEA_HepaRG_TIMP1: Life Technologies and Expression Analysis (LTEA) Assay for TIMP1 using HepaRG (AID 2283534); conditions: mRNA level, 48 h; actives raise or lower the signal
Outline: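 Readout is TIMP1 mRNA level measured by qRT-PCR and normalized to three housekeeping genes. Human HepaRG cells were treated for 48 h in duplicate at eight concentrations up to 100 uM (0.5% DMSO); gain or loss fitted against DMSO.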

[13] = read-out: Tumor necrosis factor receptor 1 (TNFRSF1A), TNFRSF1A (gene 7132); assay: LTEA_HepaRG_TNFRSF1A: Life Technologies and Expression Analysis (LTEA) Assay for Tumor necrosis factor receptor 1 (TNFRSF1A) using HepaRG (AID 2283535); conditions: mRNA level, 48 h; actives raise or lower the signal
Outline: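 Read-out is TNFRSF1A transcript level by TaqMan qRT-PCR, normalized to three housekeeping genes, scored as gain or loss of signal versus 0.5% DMSO. Human HepaRG cells received test chemicals for 48 h at up to 100 uM (half-log series).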

[14] = read-out: Thyroid Hormone Responsive (THRSP), THRSP (gene 7069); assay: LTEA_HepaRG_THRSP: Life Technologies and Expression Analysis (LTEA) Assay for Thyroid Hormone Responsive (THRSP) using HepaRG (AID 2283536); conditions: mRNA level, 48 h; actives raise or lower the signal
Outline: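 qRT-PCR read-out (Fluidigm TaqMan), housekeeping-normalized (ACTB/GAPDH/POLR2A). HepaRG, 48 h chemical exposure, 8-pt half-log series from 100 uM in 0.5% DMSO, duplicates. Bidirectional curve fit vs 0.5% DMSO baseline.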

[15] = read-out: Cellular tumor antigen p53 (Homo sapiens) (UniProt P04637); assay: LTEA_HepaRG_TP53: Life Technologies and Expression Analysis (LTEA) Assay for Tumor Protein P53 (TP53) using HepaRG (AID 2283537); conditions: mRNA level, 48 h; actives raise or lower the signal
Outline: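 Gain or loss of TP53 mRNA signal is scored relative to 0.5% DMSO after 48 h chemical treatment of HepaRG liver cells, tested in duplicate at eight half-log concentrations up to 100 uM.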

[16] = read-out: UDP glucuronosyltransferase (UGT1A6), UGT1A6 (gene 54578); assay: LTEA_HepaRG_UGT1A6: Life Technologies and Expression Analysis (LTEA) Assay for UDP glucuronosyltransferase (UGT1A6) using HepaRG (AID 2283539); conditions: mRNA level, 48 h; actives raise or lower the signal
Outline: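 HepaRG, 48 h post-plating switch to serum-free induction medium; chemical 48 h, 100 uM top, half-log x8, duplicate, 0.5% DMSO. Phenobarbital 1mM induction control. UGT1A6 mRNA by TaqMan qRT-PCR; gain/loss fit vs DMSO.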

[17] = read-out: X-box binding protein 1 (XBP1), XBP1 (gene 7494); assay: LTEA_HepaRG_XBP1: Life Technologies and Expression Analysis (LTEA) Assay for X-box binding protein 1 (XBP1) using HepaRG (AID 2283540); conditions: mRNA level, 48 h; actives raise or lower the signal
Outline: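 Transcript levels of XBP1, measured by qRT-PCR and normalised to three housekeeping genes, were fitted bidirectionally relative to 0.5% DMSO controls. Human HepaRG cells received eight-point half-log dilutions from 100 uM for 48 h.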

[18] = LTEA_HepaRG_LDH_cytotoxicity: Cytotoxicity Assessment in the Life Technologies and Expression Analysis (LTEA) Assay (AID 2283563; active = hit-call score of the fitted dose curve at least 0.9, where 1 is the maximum;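 for AC50: LDH activity released into spent culture medium as a marker of cell death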)
Outline: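 Cells were thawed and plated for 48 h. Medium was then replaced with serum-free induction medium. Chemicals (8 half-log points, maximum 100 uM, 0.5% DMSO) were added in duplicate for 48 h, after which spent medium was assayed for LDH.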

[19] = read-out: Nuclear factor erythroid 2-related factor 2 (Homo sapiens) (UniProt Q16236); assay: LTEA_HepaRG_NFE2L2: Life Technologies and Expression Analysis (LTEA) Assay for Nuclear factor erythroid 2-related factor 2 (NFE2L2) Transcription Factor using HepaRG (AID 2283527); conditions: mRNA level, 48 h; actives raise or lower the signal
Outline: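 HepaRG, 48 h dosing, 8-pt half-log series from 100 uM in 0.5% DMSO, duplicates. Read-out: NFE2L2 mRNA by qRT-PCR (ACTB/GAPDH/POLR2A normalization). Bidirectional curve fit vs DMSO baseline.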

[20] = read-out: UDP glucuronosyltransferase (UGT1A1), UGT1A1 (gene 54658); assay: LTEA_HepaRG_UGT1A1: Life Technologies and Expression Analysis (LTEA) Assay for UDP glucuronosyltransferase (UGT1A1) using HepaRG (AID 2283538); conditions: mRNA level, 48 h; actives raise or lower the signal
Outline: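 mRNA induction or loss of UGT1A1, by TaqMan qRT-PCR, in duplicate HepaRG wells after 48 h exposure to half-log dilutions topping at 100 uM; DMSO (0.5%) served as baseline.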

Measured: AC50

Nuclear factor erythroid 2-related factor 2 (Homo sapiens), sequence (Q16236 whole entry, looked up): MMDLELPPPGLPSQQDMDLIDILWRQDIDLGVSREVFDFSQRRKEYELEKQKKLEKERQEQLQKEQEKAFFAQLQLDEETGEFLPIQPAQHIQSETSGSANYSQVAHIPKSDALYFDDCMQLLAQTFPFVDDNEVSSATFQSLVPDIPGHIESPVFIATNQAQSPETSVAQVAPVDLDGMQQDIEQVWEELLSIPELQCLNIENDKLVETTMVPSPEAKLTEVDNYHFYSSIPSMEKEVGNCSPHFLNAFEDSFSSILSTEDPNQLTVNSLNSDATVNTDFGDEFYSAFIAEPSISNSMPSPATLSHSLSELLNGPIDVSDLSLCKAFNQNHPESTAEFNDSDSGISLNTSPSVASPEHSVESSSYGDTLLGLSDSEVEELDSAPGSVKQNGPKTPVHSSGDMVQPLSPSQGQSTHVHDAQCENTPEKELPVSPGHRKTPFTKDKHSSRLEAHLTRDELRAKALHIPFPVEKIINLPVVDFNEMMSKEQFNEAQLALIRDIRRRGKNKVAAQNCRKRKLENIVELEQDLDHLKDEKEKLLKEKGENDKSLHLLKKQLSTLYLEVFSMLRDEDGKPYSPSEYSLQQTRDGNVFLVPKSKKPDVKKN
Cellular tumor antigen p53 (Homo sapiens), sequence (P04637 whole entry, looked up): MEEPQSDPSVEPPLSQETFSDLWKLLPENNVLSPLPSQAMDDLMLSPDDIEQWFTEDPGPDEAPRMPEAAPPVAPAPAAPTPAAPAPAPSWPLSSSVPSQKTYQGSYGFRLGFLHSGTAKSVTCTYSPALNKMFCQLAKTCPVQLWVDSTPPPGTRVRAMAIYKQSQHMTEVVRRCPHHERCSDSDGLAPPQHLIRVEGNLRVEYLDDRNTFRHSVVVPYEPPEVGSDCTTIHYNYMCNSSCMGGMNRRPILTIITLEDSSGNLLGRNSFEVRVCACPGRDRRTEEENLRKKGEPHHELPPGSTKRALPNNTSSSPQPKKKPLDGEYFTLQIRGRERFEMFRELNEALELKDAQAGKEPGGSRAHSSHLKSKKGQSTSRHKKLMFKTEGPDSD
Signal transducer and activator of transcription 3 (Homo sapiens), sequence (P40763 whole entry, looked up): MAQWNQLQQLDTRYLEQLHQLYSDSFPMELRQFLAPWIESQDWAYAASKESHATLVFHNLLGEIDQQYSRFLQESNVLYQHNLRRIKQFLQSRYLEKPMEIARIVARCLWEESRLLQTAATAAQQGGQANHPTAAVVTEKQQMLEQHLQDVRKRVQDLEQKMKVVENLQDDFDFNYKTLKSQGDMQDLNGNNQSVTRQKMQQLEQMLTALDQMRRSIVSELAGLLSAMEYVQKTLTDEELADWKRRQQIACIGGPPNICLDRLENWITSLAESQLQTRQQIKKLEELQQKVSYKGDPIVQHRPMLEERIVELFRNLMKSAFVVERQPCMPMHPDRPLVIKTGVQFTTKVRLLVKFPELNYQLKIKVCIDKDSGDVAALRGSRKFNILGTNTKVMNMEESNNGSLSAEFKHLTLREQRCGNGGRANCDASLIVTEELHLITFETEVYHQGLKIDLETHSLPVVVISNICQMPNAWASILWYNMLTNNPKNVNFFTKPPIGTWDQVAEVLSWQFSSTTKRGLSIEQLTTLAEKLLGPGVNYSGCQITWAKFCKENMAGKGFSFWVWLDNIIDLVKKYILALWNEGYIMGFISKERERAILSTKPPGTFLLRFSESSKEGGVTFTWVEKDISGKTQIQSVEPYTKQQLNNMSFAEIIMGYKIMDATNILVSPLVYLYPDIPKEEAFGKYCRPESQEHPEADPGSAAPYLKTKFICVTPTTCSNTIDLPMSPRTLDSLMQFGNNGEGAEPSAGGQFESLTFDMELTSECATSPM

Cc1cccc2ccccc12
not listed: [19] | [20]
inactive: all other assays above

CC(C)(c1cc(Br)c(O)c(Br)c1)c1cc(Br)c(O)c(Br)c1
active: [2] 72.7 µM | [3] 53.4 µM | [4] 88.9 µM | [5] 86.6 µM | [9] 91.4 µM | [10] 89.1 µM | [15] 89.2 µM | [18] 58.3 µM
not listed: [11] | [14] | [20]
inactive: all other assays above

Cc1ncc(CO)c(CO)c1O
not listed: [18]
inactive: all other assays above

O=C(O)Cc1cc(I)c(Oc2ccc(O)c(I)c2)c(I)c1
inactive: [1] | [2] | [5] | [6] | [7] | [13] | [18]
active: [3] 78.8 µM | [4] 0.00367 µM | [19] 85.6 µM | [8] 82.7 µM | [9] 79.5 µM | [10] 85.3 µM | [14] 81.7 µM | [15] 79.6 µM | [16] 77.9 µM | [17] 75 µM

Cc1ccc2oc(CN(Cc3ccccc3)C(=O)Nc3c(F)cc(F)cc3F)c(-c3ccc(Cl)cc3)c2c1
active: [3] 44.2 µM | [15] 44.2 µM
not listed: [20]
inactive: all other assays above

c1ccc2ccccc2c1
not listed: [12] | [14] | [20]
inactive: all other assays above

CC(=O)N1CCN(c2ccc(OC[C@H]3CO[C@](Cn4ccnc4)(c4ccc(Cl)cc4Cl)O3)cc2)CC1
inactive: [5] | [17]
active: [1] 76.6 µM | [2] 78.8 µM | [3] 13.3 µM | [4] 11 µM | [19] 12 µM | [6] 30.8 µM | [7] 35 µM | [8] 22.8 µM | [9] 12.2 µM | [10] 12.1 µM | [12] 83.1 µM | [13] 75.9 µM | [15] 90.3 µM | [16] 30.8 µM | [18] 86.9 µM

Source: PubChem BioAssay (EPA / NIEHS)
